In the library only some 6.7% were active in any assay of this set; here they are far more common.
MCF10A rerep – DNA re-replication induction in MCF 10a cells. MCF 10A DNA re-replication, Hoechst nuclear intensity, 48 h. Potency, µM (top dose mostly 46.1 µM), most hits filed as activators. 350,000 compounds, 2.9% hits. AID 624296; note: nearly all actives have a fitted effect of over 50% in size
PINK1 expr mod – PINK1 expression modulation; PINK1 immunofluorescence, high-content cytometry, 24 h; Potency, µM (titrated, usually from 76.6 µM), usual class: activators; AID 624263; 410,000 compounds, 0.2% hits; active = well fitted activation curve with a large enough effect; inconclusive = small, poorly fitted or top-dose-only effect; cell line not stated here; note: nearly all actives have a fitted effect of over 65% in size
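PINK1 protein, normally rapidly degraded, was detected by immunofluorescence after 24 hour compound treatment of a stable cell line. Titration data (5 concentrations) came from laser-scanning cytometry, with CCCP-treated wells as controls.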
KB-3-1 tox – kills parental KB-3-1 adenocarcinoma cells | Potency, µM (titrated, usually from 46.1 µM), usual class: cytotoxic | AID 1347075 | 400,000 compounds, 1.4% hits | KB-3-1 viability, CellTiter-Glo ATP luminescence, 72 h; note: nearly all actives have a fitted effect of over 60% in size
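Cells are dispensed, compounds pinned in, plates held at 37 °C for 72 h, then CellTiter-Glo is added and luminescence read after 10 minutes. Cell line: parental KB-3-1 in phenol-red-free DMEM, 10% FBS.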
KB-V1 cytotox – KB-V1 MDR subline cytotoxicity | KB-V1 MDR cells viability, CellTiter-Glo, 72 h | 400,000 compounds, 3.4% hits | Potency, µM (titrated, usually from 46.1 µM), hits mostly cytotoxic; note: nearly all actives have a fitted effect of over 60% in size
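Cells of the MDR subline KB-V1 are plated, dosed with compound at multiple concentrations, and incubated 72 h at 37 degrees C; CellTiter-Glo is then added and luminescence read after 10 min.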
SW480 rerep – DNA re-replication induction in SW480 cells; SW480 DNA re-replication, Hoechst DNA content imaging, 48 h; Potency, µM (titrated, usually from 46.1 µM), actives largely listed as activators; 340,000 compounds, 1.8% hits; AID 624297; note: nearly all actives have a fitted effect of over 55% in size
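250 cells/well; 23 nL cpd via pin tool; 48 hr, 37 C, 5% CO2; Hoechst 40 min; imager read of total nuclear intensity, ex 405/em 500-530 nm.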
Hits are given with their value; . = inactive; ? = inconclusive; / = not tested or not shown. Unless noted, calls come from the whole dose curve; as a rule, active = well fitted curve in the direction sought with a large enough effect; inconclusive = small, poorly fitted or top-dose-only effect, or another doubt; inactive = no such curve, though single readings can be large; an effect the other way counts as inactive or inconclusive.

SMILES | MCF10A rerep | PINK1 expr mod | KB-3-1 tox | KB-V1 cytotox | SW480 rerep
O=C(CCc1ccccc1)NCc1ccc2c(c1)OCO2 | . | . | . | . | .
Cc1ccc2nc(SCC(=O)c3cc(C)n(C)c3C)[nH]c2c1 | . | . | . | . | .
COc1ccc(NC(=O)CSc2nnc3c4c(nc(-c5ccccc5)n23)CC(C)(C)OC4)cc1 | . | ? | . | 2.91µM | ?
CCOc1ccc(-c2cc(C(=O)NCCc3ccc(OC)c(OC)c3)[nH]n2)cc1 | / | . | . | . | /
CCOc1ccc(-c2n[nH]c(C)c2-c2ccccc2OC)c(O)c1 | 13µM | . | ? | . | ?
Cc1cc(C(=O)CSc2nc3ccccc3o2)c(C)n1C1CC1 | 23.1µM | . | . | ? | .
Cn1c(CN2CCCC2)nc2cc(NC(=O)Nc3ccccc3)ccc21 | . | . | . | . | .
CCc1ccc(C(=O)COC(=O)c2cc([N+](=O)[O-])ccc2N2CCOCC2)cc1 | 4.6µM | . | ? | 6.5µM | 10µM
CC(=O)Nc1cccc(C(=O)OCC(=O)NC(=O)C2CCCCC2)c1 | / | . | . | . | /
COc1cnc(-c2ccccn2)nc1NC(C)C | 23µM | . | ? | 7.3µM | 6.5µM
O=C(NNc1nc(=O)c2cccnc2s1)c1ccccc1O | . | . | ? | . | 0.92µM
Cc1cccc(CN2CCN(C(c3ccccc3)c3ccc(Cl)cc3)CC2)c1 (centres undefined) | 23µM | 35µM | . | ? | .
O=C(Nc1ccc2c(c1)OCCO2)C(c1cc2ccccc2o1)N1CCN(C/C=C/c2ccccc2)CC1 (centres undefined) | / | . | . | . | /
COc1ccc(CNC(=O)CN(Cc2ccccc2)C(=O)CCC(=O)Nc2ccccn2)cc1 | . | . | . | . | .
O=C(CCN1CCc2ccccc2C1)c1ccc2c(c1)OCCO2 | ? | . | ? | ? | 16.4µM
Cc1ccccc1-n1nc2c(c1NC(=O)c1ccco1)CS(=O)(=O)C2 | . | . | . | . | .
N#Cc1ccc(/C=N/NC(=O)c2cc(-c3cccs3)nc3ccccc23)cc1 | 20.6µM | . | ? | . | ?
CCCCNC(=O)c1ccccc1SCC(=O)NC1CCCCCCC1 | . | . | . | . | .
Cc1cccc(NC2=C(NC(=O)c3ccccc3)C(=O)c3ccccc3C2=O)c1 | ? | . | . | 15µM | 18µM
COc1cc(C(=O)N2CCCCC2c2cc(C(=O)Nc3ccccc3)no2)cc(OC)c1C (centres undefined) | / | . | . | . | /
COc1cc(OC)c2c(-c3cccc(-c4ccc(NC(C)=O)cc4)c3)cc(=O)oc2c1 | ? | . | . | . | 9.2µM
Cc1cc(Cl)c(S(=O)(=O)N2CCCCCC2)cc1OCC(=O)NC1CCCCC1 | . | / | . | . | .
COc1ccc(NC(=O)c2cccc(S(=O)(=O)Nc3ccc(Br)cc3)c2)cn1 | ? | 14µM | 12µM | ? | .
COc1cc(-c2cnc3c(NC=O)cc(-c4ccc(C)cc4)cn23)cc(OC)c1OC | / | . | 0.164µM | 0.581µM | /
CCOC(=O)C1CCN(C(=O)c2ccc3c(c2)OCCO3)CC1 | . | . | . | . | .
SMILES | MCF10A rerep | PINK1 expr mod | KB-3-1 tox | KB-V1 cytotox | SW480 rerep
Cc1ccsc1C1NC(=O)c2c(sc3c2CCCC3)N1 (centres undefined) | ? | . | . | 14.6µM | .
CCOC(=O)N1CCN(c2c(NCc3ccc(Cl)cc3)c(=O)c2=O)CC1 | 10µM | . | 10µM | . | 6.5µM
CN1/C(=C\C(=O)c2cccnc2)Sc2ccccc21 | . | . | . | ? | 7.3µM
Cc1cccc(CCNC(=O)C2CCN(c3ncnc4c3nc3n4CCCCC3)CC2)c1 | / | . | / | / | /
Cc1ccc(OCc2nnc(SCc3cc(=O)[nH]c4ccccc34)n2-c2ccccc2)cc1 | . | . | . | . | .
Cc1sc2nc(C3CC3)nc(SCC(=O)N3CCc4ccccc4C3)c2c1C | ? | . | . | 5.8µM | .
CCCS(=O)(=O)NC(=O)C1(C)CCN(C(=O)Cc2ccc(F)cc2)C1 (centres undefined) | / | . | . | . | /
